# A number with no mark means an inactive call. For some of these results: Measured potencies and affinities stand elsewhere. Active and inactive are the calls of the source. Unless noted, the rule behind the calls is not given here.
# Legend:
# [1] = antimalarial activity against Dd2 strain (AID 2302;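 active = growth inhibition above 50% at the single 2 µM test dose, taken to imply half-maximal potency below 2 µM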;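 note: 0% = DMSO untreated growth and 100% = chloroquine plus artemisinin killed control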); conditions: P. falciparum Dd2 in RBCs, LDH growth readout, 72 h; at 2 µM; active compounds read high
# [2] = HepG2 cytotoxicity, primary screen, cytotoxicity control for P. falciparum antimalarial project, cell-based, ATP luminescence (AID 2303;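 active = inhibition above 50%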;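 note: 0% = DMSO wells and 100% = digitonin-killed cells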); conditions: HepG2 viability, 24-48 h, at 10 µM, active compounds read high
# [3] = target: L-lactate dehydrogenase (Plasmodium falciparum (isolate CDC / Honduras)) (UniProt Q27743); assay: PfLDH activity inhibition – cell lysate, 3D7 strain, counter-screen for P. falciparum growth inhibition project (AID 2304);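 note: 0% = vehicle and 100% = reference inhibitor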; conditions: P. falciparum 3D7 crude extract, LDH APAD/NBT absorbance; at 2 µM; active compounds read high
# [4] = inhibition of 3D7 malaria parasite growth – strain 3D7 (AID 2306);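 note: 0% = DMSO wells and 100% = chloroquine plus artemisinin control wells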; conditions: P. falciparum 3D7 erythrocytic growth, LDH absorbance, 72 h; at 2 µM; active compounds read high
# [5] = target: Calcium-dependent protein kinase 1 (Plasmodium falciparum (isolate 3D7)) (UniProt P62344); assay: PfCDPK1 kinase inhibitors, biochemical, TCAMS library (AID 1159585; cut-off not given, nearly all actives have IC50 up to about 0.98 µM;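 note: inhibitors leave more ATP so luminescence rises with inhibition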); conditions: recombinant PfCDPK1, Kinase-Glo ATP depletion luminescence
# [6] = target: Plasmodium falciparum protein kinase 6 (PK6, PF3D7_1337100) (UniProt Q8IDW1); assay: PfPK6 kinase inhibitors, biochemical, TCAMS library (AID 1159586); conditions: recombinant PfPK6, Kinase-Glo ATP depletion luminescence
# [7] = target: Protein kinase 7 (PK7), Plasmodium falciparum 3D7 (PF3D7_0213400) (UniProt Q7YTF7); assay: inhibition of Plasmodium PK7 catalytic activity – biochemical, TCAMS antimalarial set, Kinase-Glo luminescence (AID 1159587); conditions: recombinant PfPK7, Kinase-Glo ATP depletion luminescence
# [8] = target: Calcium-dependent protein kinase 4 (Plasmodium falciparum (isolate 3D7)) (UniProt Q8IBS5); assay: PfCDPK4 kinase inhibitors, biochemical, TCAMS library (AID 1159588; cut-off not given, nearly all actives have IC50 up to about 0.91 µM); conditions: recombinant PfCDPK4, Kinase-Glo ATP depletion luminescence
# Chain of Calcium-dependent protein kinase 4 (Plasmodium falciparum (isolate 3D7)) (Q8IBS5 whole entry, looked up): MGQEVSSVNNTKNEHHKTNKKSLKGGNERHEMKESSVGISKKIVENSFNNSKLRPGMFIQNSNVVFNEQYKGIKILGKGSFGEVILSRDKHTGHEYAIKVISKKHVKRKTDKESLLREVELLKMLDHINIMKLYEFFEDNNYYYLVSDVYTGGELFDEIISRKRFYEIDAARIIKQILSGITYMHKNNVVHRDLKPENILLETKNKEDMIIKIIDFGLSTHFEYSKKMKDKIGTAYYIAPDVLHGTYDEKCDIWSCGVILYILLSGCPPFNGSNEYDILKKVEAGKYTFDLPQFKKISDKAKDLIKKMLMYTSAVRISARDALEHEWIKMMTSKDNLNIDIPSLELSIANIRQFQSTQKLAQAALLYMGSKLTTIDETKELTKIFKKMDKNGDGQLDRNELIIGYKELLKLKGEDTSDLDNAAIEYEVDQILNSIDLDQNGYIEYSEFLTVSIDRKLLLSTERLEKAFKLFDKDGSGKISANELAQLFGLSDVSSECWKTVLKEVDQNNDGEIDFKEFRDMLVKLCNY
# Chain of L-lactate dehydrogenase (Plasmodium falciparum (isolate CDC / Honduras)) (Q27743 whole entry, looked up): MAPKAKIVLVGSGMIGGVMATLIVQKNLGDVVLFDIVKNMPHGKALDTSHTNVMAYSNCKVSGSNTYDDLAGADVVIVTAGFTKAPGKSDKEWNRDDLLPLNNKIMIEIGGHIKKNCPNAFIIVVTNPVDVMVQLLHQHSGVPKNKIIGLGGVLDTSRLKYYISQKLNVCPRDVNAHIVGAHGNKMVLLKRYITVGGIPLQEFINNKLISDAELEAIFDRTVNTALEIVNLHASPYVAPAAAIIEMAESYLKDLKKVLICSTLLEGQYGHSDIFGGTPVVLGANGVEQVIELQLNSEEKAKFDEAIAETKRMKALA
# Chain of Protein kinase 7 (PK7), Plasmodium falciparum 3D7 (PF3D7_0213400) (Q7YTF7 1-343): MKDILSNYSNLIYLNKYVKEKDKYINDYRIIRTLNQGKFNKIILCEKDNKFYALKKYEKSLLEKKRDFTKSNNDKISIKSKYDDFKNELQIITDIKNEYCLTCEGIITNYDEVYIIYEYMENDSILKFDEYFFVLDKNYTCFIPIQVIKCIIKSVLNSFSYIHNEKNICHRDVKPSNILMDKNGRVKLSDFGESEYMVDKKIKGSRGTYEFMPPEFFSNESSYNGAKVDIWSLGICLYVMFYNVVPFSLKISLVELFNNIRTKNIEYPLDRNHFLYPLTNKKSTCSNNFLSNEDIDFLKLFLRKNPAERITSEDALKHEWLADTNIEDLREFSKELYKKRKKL
# Chain of Plasmodium falciparum protein kinase 6 (PK6, PF3D7_1337100) (Q8IDW1 1-305): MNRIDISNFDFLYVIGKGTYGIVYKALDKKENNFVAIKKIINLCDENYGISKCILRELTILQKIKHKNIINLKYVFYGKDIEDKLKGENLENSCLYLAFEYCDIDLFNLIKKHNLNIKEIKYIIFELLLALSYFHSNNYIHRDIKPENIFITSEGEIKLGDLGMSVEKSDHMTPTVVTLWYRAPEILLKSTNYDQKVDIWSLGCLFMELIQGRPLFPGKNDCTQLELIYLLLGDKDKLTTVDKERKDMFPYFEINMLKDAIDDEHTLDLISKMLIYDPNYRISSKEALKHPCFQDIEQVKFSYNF
# Chain of Calcium-dependent protein kinase 1 (Plasmodium falciparum (isolate 3D7)) (P62344 whole entry, looked up): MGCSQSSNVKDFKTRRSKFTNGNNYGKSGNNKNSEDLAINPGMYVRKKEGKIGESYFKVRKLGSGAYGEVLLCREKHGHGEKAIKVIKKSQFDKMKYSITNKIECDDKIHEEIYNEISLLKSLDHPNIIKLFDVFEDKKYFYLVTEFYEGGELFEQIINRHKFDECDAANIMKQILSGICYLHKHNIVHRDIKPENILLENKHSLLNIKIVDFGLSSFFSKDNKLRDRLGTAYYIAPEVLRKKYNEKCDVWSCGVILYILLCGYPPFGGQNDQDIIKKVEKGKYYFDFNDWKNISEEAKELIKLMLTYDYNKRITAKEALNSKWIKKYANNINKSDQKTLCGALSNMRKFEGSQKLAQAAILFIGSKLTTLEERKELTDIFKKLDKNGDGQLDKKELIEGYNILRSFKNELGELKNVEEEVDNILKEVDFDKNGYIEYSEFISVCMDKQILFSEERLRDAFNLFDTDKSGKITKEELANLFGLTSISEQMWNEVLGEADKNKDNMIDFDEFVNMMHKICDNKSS
SMILES,growth inhibition [1],inhibition [2],inhibition [3] [%],growth inhibition [4],outcome [5],outcome [6],outcome [7],outcome [8]
COc1ccc(-c2ccc(NC(=O)c3ccc(Cl)cc3)cc2)cc1CN1CCN(C)CC1,23%,36%,7,86% (active),inactive,inactive,inactive,inactive
Cc1cccc2[nH]c(-c3cccc(-c4cccc(CNC(C)C)c4)c3)nc12,98% (active),29%,-4,102% (active),inactive,inactive,inactive,inactive
COc1cc(Nc2ccc3cc(S(=O)(=O)N4CCCCC4C)ccc3n2)cc(OC)c1OC (stereo not drawn),78% (active),-5%,-1,88% (active),inactive,inactive,inactive,inactive
Cn1cccc1C(=O)C(=O)Nc1cccc(-c2ccc(-c3nc4ccc(C(F)(F)F)cc4[nH]3)cc2)c1,27%,62% (active),-7,94% (active),inactive,inactive,inactive,inactive
NC1=NC(c2ccccc2)(c2ccccc2)C(=O)N1CC=Cc1ccccc1,70% (active),23%,-3,98% (active),inactive,inactive,inactive,inactive
CN1CCN(Cc2ccc(-c3cc4c(Nc5ccc(OCc6cccc(F)c6)c(Cl)c5)ncnc4s3)[nH]2)CC1,99% (active),23%,2,101% (active),inactive,inactive,inactive,inactive
COc1ccc(O)c(C(=O)NCCc2ccc(OC)c(-c3ccc(C(C)(C)C)cc3)c2)c1,91% (active),11%,5,88% (active),inactive,inactive,inactive,inactive
O=C(NCCCCCN1CCC(c2c[nH]c3ccccc23)CC1)Nc1ccc(Cl)cc1Cl,15%,71% (active),-2,99% (active),inactive,inactive,inactive,inactive
Cc1cc(N(C)CCN(C)C)nc(Nc2ccc(Br)cc2)n1,23%,7%,-1,97% (active),inactive,inactive,inactive,inactive
Cc1nc(N)nc(N)c1OCCCCCCOc1ccccc1,-3%,59% (active),-2,95% (active),inactive,inactive,inactive,inactive
CCCOc1cc(Cc2cnc(N)nc2N)cc(OC)c1OC,1%,21%,8,85% (active),inactive,inactive,inactive,inactive
COc1ccc(CN(C)CCCOc2ccc(NC(=O)c3cccc4c(=O)c5cccc(F)c5[nH]c34)cc2)cc1OC,96% (active),6%,-3,100% (active),inactive,inactive,inactive,inactive
CC(=O)N1N=C(c2cccs2)Sc2c1nc(-c1ccc(Cl)cc1)n2C(C)=O,93% (active),3%,0,99% (active),inactive,inactive,inactive,inactive
CN(C)C(=O)c1cccc(COc2ccc(N3C(N)=NC(N)=NC3(C)C)cc2Cl)c1,,,1,,inactive,inactive,inactive,inactive
O=C(/C=C/c1ccc(Cl)c(Cl)c1)NCCCCCN1CCC(CCNC(=O)c2snnc2-c2ccccc2)CC1,1%,54% (active),-2,89% (active),inactive,inactive,inactive,inactive
O=C(Nc1ccc(S(=O)(=O)N2CCCCC2)cc1)c1cc(-c2ccccc2O)n[nH]1,81% (active),13%,-2,94% (active),inactive,inactive,inactive,inactive

SMILES,growth inhibition [1],inhibition [2],inhibition [3] [%],growth inhibition [4],outcome [5],outcome [6],outcome [7],outcome [8]
Clc1ccc(-c2nc3ccc(-c4ccc5nc(-c6ccc(Cl)cc6)[nH]c5c4)cc3[nH]2)cc1,99% (active),59% (active),-5,101% (active),inactive,inactive,inactive,inactive
Cc1ccc(N2C(N)=NC(N)=NC2(C)C)cc1,20%,43%,0,96% (active),inactive,inactive,inactive,inactive
O=S(=O)(Nc1cccc(F)c1CNCc1ccccn1)c1ccc(Cl)c(Cl)c1,34%,45%,-5,92% (active),inactive,inactive,inactive,inactive
CC(C)CNCc1cccc(-c2cccc(CN(CCCN3CCN(C)CC3)C(=O)/C=C/c3ccccc3)c2)c1,88% (active),44%,7,90% (active),inactive,inactive,inactive,inactive
COc1ccc2nccc([C@@H](O)CN3CCC(NC/C=C/c4cccnc4)CC3)c2c1,19%,-7%,-2,100% (active),inactive,inactive,inactive,inactive
CCOC(=O)N1CCN(C(=O)Nc2ccc(Cl)cc2)CC1,-2%,4%,0,92% (active),inactive,inactive,inactive,inactive
COc1cccc(C(=O)NCc2cccs2)c1OCc1ccccc1,-1%,-12%,5,96% (active),inactive,inactive,inactive,inactive
CN1CCC(N2CCN(Cc3cccc(-c4ccc(-c5nc6ccc(C(F)(F)F)cc6[nH]5)cc4)c3)CC2)CC1,91% (active),100% (active),4,101% (active),inactive,inactive,inactive,inactive
N=C(N)c1ccc(-c2cc(-c3cccc(C(=N)N)c3)on2)cc1,45%,7%,2,96% (active),inactive,inactive,inactive,inactive
Fc1cccc(COc2ccc(Nc3ncnc4sc(C#C[C@H]5CCCN5)cc34)cc2F)c1,17%,13%,5,98% (active),inactive,inactive,inactive,inactive
COCCOc1ccc(C(F)(F)F)cc1NC(=O)Cc1c(F)cccc1Cl,74% (active),18%,2,88% (active),inactive,inactive,inactive,inactive
CC(=O)Nc1cccc(C(=O)Nc2cccc(-c3csc(-c4nc5ccccc5[nH]4)c3)c2)c1,97% (active),39%,1,96% (active),inactive,inactive,inactive,inactive
Cc1cc(NN=Cc2ccc(Cl)cc2)c2cccc(C)c2n1,47%,-1%,2,103% (active),inactive,inactive,inactive,inactive
COc1ccc(CSC2CCCCC23NC(=S)NC3=S)cc1 (stereo not drawn),-3%,-5%,-1,97% (active),inactive,inactive,inactive,inactive
COc1ccc(NC(=O)CCNc2cc(C)nc(NCCc3ccc(F)cc3)n2)cc1,3%,27%,1,98% (active),inactive,inactive,inactive,inactive
CC1(C)C(=O)Nc2ccccc2N1C(=O)CN1CCN(c2ccccc2O)CC1,72% (active),7%,0,92% (active),inactive,inactive,inactive,inactive
